# In the library only some 19% were active in any assay of this set; here they are far more common.
# TDP1 cell noCPT: qHTS for Inhibitors of human tyrosyl-DNA phosphodiesterase 1 (TDP1): qHTS in cells in absence of CPT; hit rate 15% among 420,000; DT40 Tdp1-/- hTDP1 cells, no CPT, ATP luminescence, 48 h; Potency, µM (top dose mostly 46.2 µM), for the others: top-dose activity change, negative = growth inhibition, actives largely listed as inhibitors; further: nearly all actives have a fitted effect of over 55% in size
#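 Stably hTDP1-transfected Tdp1-null chicken DT40 cells were treated with library compounds minus camptothecin and grown for at least 48 hr at 37 °C, after which cellular ATP was quantified by luminescence.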
# TDP1 cell CPT: qHTS for Inhibitors of human tyrosyl-DNA phosphodiesterase 1 (TDP1): qHTS in cells in presence of CPT | AID 686979, 2013 | chicken DT40 Tdp1-/-;hTDP1 cells + 20 nM CPT, ATP luminescence, 48 h | hit rate 12% among 420,000 | Potency, µM (doses to about 46.2 µM), without a hit: top-dose activity change, negative = growth inhibition, hits mostly inhibitors; further: nearly all actives have a fitted effect of over 55% in size
#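 Chicken DT40 Tdp1-/- cells stably complemented with human TDP1 were seeded at 400 cells/well in medium containing 20 nM camptothecin, exposed to pin-transferred compounds, and grown at 37 °C for at least 48 hr. Viability was read as ATP luminescence.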
# TDP1 inh: qHTS Assay for Inhibitors of Tyrosyl-DNA Phosphodiesterase (TDP1) | Tyrosyl-DNA phosphodiesterase 1 (Homo sapiens), Q9NUW8 | recombinant TDP1, AlphaScreen DNA substrate cleavage | Potency, µM (titrated, usually from 130 µM), for inactives: at the top dose activity change, negative = inhibition, most hits filed as inhibitors | hit rate 0.28% among 350,000 | AID 485290, 2010; further: nearly all actives have a fitted effect of over 40% in size
# Target sequence (Q9NUW8 whole entry, looked up): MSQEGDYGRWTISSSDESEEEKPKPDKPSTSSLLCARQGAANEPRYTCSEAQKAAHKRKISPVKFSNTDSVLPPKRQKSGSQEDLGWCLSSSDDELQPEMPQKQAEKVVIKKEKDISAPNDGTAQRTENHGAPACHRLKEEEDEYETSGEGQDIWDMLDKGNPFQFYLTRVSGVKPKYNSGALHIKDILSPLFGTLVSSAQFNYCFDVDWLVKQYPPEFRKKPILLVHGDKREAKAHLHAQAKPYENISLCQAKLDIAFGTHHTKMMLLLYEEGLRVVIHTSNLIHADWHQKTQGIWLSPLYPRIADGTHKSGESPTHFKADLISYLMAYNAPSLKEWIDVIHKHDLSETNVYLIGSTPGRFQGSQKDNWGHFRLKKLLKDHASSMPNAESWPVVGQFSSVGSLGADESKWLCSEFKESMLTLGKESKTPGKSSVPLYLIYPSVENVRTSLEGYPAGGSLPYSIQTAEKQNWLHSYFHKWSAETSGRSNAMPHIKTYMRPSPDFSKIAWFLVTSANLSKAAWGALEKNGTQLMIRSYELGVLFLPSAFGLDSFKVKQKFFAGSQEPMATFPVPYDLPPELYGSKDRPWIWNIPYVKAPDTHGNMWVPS
#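 Steps: enzyme plus compound, 15 min RT; add biotin/phosphotyrosine-FITC oligonucleotide (15 nM final), react 5 min; add donor/acceptor beads (10 ug/ml final), 10 min; read AlphaScreen. Tdp1 at 1 nM final.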
# RORg inh: qHTS for inhibitors of ROR gamma transcriptional activity. Drosophila S2 Gal4-RORgamma UAS-luciferase reporter, 20 h. Potency, µM (doses to about 53.6 µM), without a hit: top-dose activity change, negative = inhibition, usual class: inhibitors. hit rate 5.4% among 310,000. AID 2551, 2010; further: nearly all actives have a fitted effect of over 60% in size
#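 A Gal4/UAS one-hybrid system in insect cells: metallothionein-promoter Gal4–ROR gamma fusion plus Photinus luciferase reporter. Copper sulfate 700 uM final, 20 hr ambient incubation, luminescent detection after 10 min with reagent.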
# VP16 counter: VP16 counterscreen qHTS for inhibitors of ROR gamma transcriptional activity; Drosophila S2 Gal4-VP16 UAS-luciferase, luminescence, 20 h; Potency, µM (highest dose often 53.6 µM), for inactives: at the highest dose activity, negative = inhibition, actives largely listed as inhibitors; hit rate 3.5% among 310,000; AID 2546, 2010;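 further: Gal4-VP16 expression switched on by copper sulfate through the metallothionein promoter; nearly all actives have a fitted effect of over 50% in size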
# Numbers without * were called inactive; ? = inconclusive; . = not tested or not shown; [ ] = remark or other dose. The call rests on the fitted dose curve; in most records, active means well fitted curve in the direction sought with a large enough effect; inconclusive means small, poorly fitted or top-dose-only effect, or another doubt; inactive means no such curve, though single readings can be large; an effect the other way counts as inactive or inconclusive. On the % scale 0 is the no-effect control and ±100 the full control effect; potency means the concentration at half of the fitted maximal effect.
SMILES,TDP1 cell noCPT,TDP1 cell CPT,TDP1 inh,RORg inh,VP16 counter
COc1ccccc1C(c1nnnn1CCc1ccccc1)N1CCCCCC1 (stereo not given),23.1µM*,?,-2.3%,-9.2%,0.8%
O=C1NC(=O)/C(=C\c2ccc(N3CCOCC3)o2)N1,13.6%,23.8%,0.0%,-40.4%,-4.7%
CCOC(=O)C1=C(C)Nc2nc(C)nn2C1c1ccc(C)cc1 (stereo not given),-0.3%,-3.7%,3.9%,-30.2%,11.8%
COCCNC(=O)C1(C)CCCN(Cc2ccc(Cl)c(Cl)c2)C1 (stereo not given),16.4µM*,20.6µM*,.,.,.
CCCN(Cc1cc2ccccc2[nH]c1=O)C(=O)c1cccc([N+](=O)[O-])c1,?,-17.4%,1.2%,11.6%,-4.7%
CCCn1nc(C(=O)Nc2cccc(C(=O)OC)c2)c2ccccc2c1=O,?,?,2.1%,3.1%,-9.3%
C=C(CC)C(=O)c1ccc(OCC(=O)O)c(Cl)c1Cl,18.4µM*,16.8µM*,2.7%,?,?
CC(C)CCNC(=O)c1c[nH]c2ccc(S(=O)(=O)Nc3cccc(C(F)(F)F)c3)cc2c1=O,?,?,-8.5%,.,.
COc1ccccc1OCc1ccc(C(=O)Nc2ccncc2)o1,20.6µM*,?,2.3%,?,?
COc1ccc(-c2ccnc(-c3ccncc3)n2)cc1,16.4µM*,?,-1.9%,-13.7%,-5.0%
CC(=O)c1ccc(C(=O)N2CCc3c([nH]c4ccccc34)C2c2cccc(C)n2)s1 (stereo not given),14.6µM*,23.1µM*,6.0%,33.2%,-2.5%
Cc1cccc(CNC(=O)c2ccc3c(c2)c(C)c(C)n3Cc2ccccc2)c1,?,20.6µM*,7.9%,.,.
O=C(CSc1nnc2scc(-c3ccc(Cl)cc3)n12)NCc1ccc2c(c1)OCO2,-11.5%,6.0%,0.0%,-12.4%,-11.7%
OCCCNc1ncnc2sc3c(c12)CCN(Cc1ccccc1)C3,18.4µM*,?,.,8.7%,3.1%
COc1ccc(S(=O)(=O)N2CCOCC2)cc1,-3.0%,0.4%,-0.2%,.,.
COc1ccccc1OCC(=O)OC/C(O)=C(\C#N)c1nc2ccccc2[nH]1,?,?,5.6%,10.8%,-5.0%
COc1ccc(CCN2C(=O)N(c3ccccc3)C(=O)C2CC(=O)Nc2ccccc2)cc1 (stereo not given),25.9µM*,?,1.3%,.,.
CC(C)N1C(=O)/C(=C\c2nc3ccccc3c(=O)[nH]2)c2ccccc21,29.1µM*,?,8.4%,-33.1%,?
C[n+]1cc(C(=O)N2CCCCC2)ccc1/C=C/c1c[nH]c2ccccc12,-9.2%,0.3%,2.4%,0.5%,-6.4%
CCC1=NN2C(=N)/C(=C\c3ccc(OCc4cc(=O)n5nc(CC)sc5n4)c(OC)c3)C(=O)N=C2S1,18.4%,-17.9%,39.8µM*,2.2%,22.4%
O=C(NC12CC3CC(CC(C3)C1)C2)C12CC3CC(C1)CC(n1cnc(Cl)n1)(C3)C2,16.4µM*,20.6µM*,1.5%,-16.1%,-1.7%
CCCCN(CCCC)C(=S)[S-].CCCCN(CCCC)C(=S)[S-].[Zn+2],-3.3%,14.7%,.,.,.
C=C1C(=O)OC2C1C(OC(=O)C(C)=CC)CC(=C)C1C(O)C3OC3(C)C21O (stereo not given),14.6µM*,14.6µM*,.,.,.
NC(=O)CSc1nnc(-c2ccccc2F)n1C1CC1,1.6%,8.7%,4.2%[0.0935 µM],4.2%,-7.0%
CCCCNc1nc2c(c(=O)n(Cc3ccc(Cl)c(Cl)c3)c(=O)n2C)n1C,29.1µM*,?,.,.,.
SMILES,TDP1 cell noCPT,TDP1 cell CPT,TDP1 inh,RORg inh,VP16 counter
Fc1ccc(NC(=S)N2CCN(c3cccc(C(F)(F)F)c3)CC2)cc1,13µM*,20.6µM*,0.0%,?,?
COc1ccccc1N(CC(=O)NC1CCCCC1C)S(=O)(=O)c1cccs1 (stereo not given),?,-15.7%,-0.1%,.,.
CCCCNC(=O)c1cc(-c2ccc(OC)cc2)nc2n[nH]c(-c3cccc([N+](=O)[O-])c3)c12,18.4µM*,20.6µM*,-2.5%,.,.
COCCNC(=O)CSc1c2c(nc3cc(Cl)ccc13)CCCC2,?,?,1.3%,.,.
CCc1ccc(OC(C)C(=O)N2CCC(c3nc4ccccc4o3)CC2)cc1 (stereo not given),?,?,1.6%,.,.
O=C(NCCCN1CCCC1)C1CCN(C(=O)c2cc3sccc3n2Cc2ccc(F)cc2)CC1,?,16.4µM*,3.5%,-4.1%,0.4%
CN(C(=O)COC(=O)c1nc(Cl)c(Cl)c(Cl)c1Cl)C1CCS(=O)(=O)C1 (stereo not given),20.6µM*,20.6µM*,5.5%,?,?
C=CCC1NS(=O)(=O)OC2CCCCC12 (stereo not given),22.5%,1.5%,.,0.0%,-3.4%
C=CC[C@@H](CC(=O)NCCO)C(=O)NCCOC(=O)[C@@H](CC=C)Cc1ccc(F)cc1,-9.7%,-11.2%,1.2%,.,.
O=[N+]([O-])c1cccc(Cl)c1,.,.,16.1%,3.1%,5.3%
O=C(CCCn1c2ccccc2c(=O)c2ccccc21)Nc1cccc(Cl)c1,16.4µM*,?,-0.4%[12.3 µM],.,.
Cc1cccc(N2CCN(C(=O)C3CCCN(S(=O)(=O)c4ccc5c(c4)oc(=O)n5C)C3)CC2)c1C (stereo not given),3.66µM*,7.31µM*,3.8%,.,.
CN(C)C(CNC(=O)c1ccco1)c1cccs1 (stereo not given),2.3%,3.8%,0.0%,.,.
COC(=O)C1=CN(c2ccc(F)cc2)C=C(C(=O)OC)C1c1cccc(Br)c1,?,23.1µM*,-12.5%,1.9%,-9.4%
CCOc1cc(/C=C2\C(=N)N3N=C(S(C)(=O)=O)SC3=NC2=O)ccc1OCCOc1cccc(OC)c1,13µM*,-3.2%,.,?,3.7%
